According to PubChem BioAssay (NCATS):
Results filed as inconclusive are left out. Where a call stands in place of a potency, no number is given. Active and inactive are the calls of the source. The call rests on the fitted dose curve; in most records, active means well fitted inhibition curve with a large enough effect; inconclusive means small, poorly fitted or top-dose-only effect; inactive means flat fitted curve, though single readings scatter.

Target: Calcium and integrin-binding protein 1 (Homo sapiens) (UniProt Q99828)
Sequence (Q99828 whole entry, looked up): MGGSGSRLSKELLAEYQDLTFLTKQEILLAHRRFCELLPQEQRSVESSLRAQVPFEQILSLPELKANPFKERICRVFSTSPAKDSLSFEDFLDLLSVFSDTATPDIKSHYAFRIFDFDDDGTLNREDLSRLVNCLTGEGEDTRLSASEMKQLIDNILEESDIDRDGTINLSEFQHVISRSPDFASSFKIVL
Assay: Primary qHTS for Identification of Calcium Integrin Binding Protein 1 (CIB1) Competitor (AID 1508620);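 further: GST tagged CIB1 binding a fluorescein labelled alphaIIb integrin peptide tracer; top concentration of the series differs between compounds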
Conditions: CIB1-GST / FITC-alphaIIb peptide fluorescence polarization; series mostly up to 114 µM
Summary of the method: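 Fluorescence polarization competition: CIB1-GST (1 uM final) preincubated with compound 15 min at room temperature, then FITC-labeled alphaIIb peptide (100 nM final) added for another 15 min. Polarization read at Ex 480/Em 540.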

Row | SMILES | Potency
1 | C=C1C(=O)OC[C@@H]1C/C=C(\C)CC1CC(C)C(=O)O1 (stereo partly specified) | inactive
2 | COC(=O)C1=CO[C@@H](O[C@@H]2O[C@H](CO)[C@@H](O)[C@H](O)[C@H]2O)[C@H]2[C@@H]1C=C[C@]21C=C([C@H](C)OC(=O)/C=C/c2ccc(O)cc2)C(=O)O1 | inactive
3 | c1cc(-c2cnn3cc(-c4ccc(N5CCNCC5)cc4)cnc23)c2cccnc2c1 | inactive
4 | Cc1cc(-c2cc(OC(=O)c3ccccc3)ccc2Cl)cc2nnc(Nc3ccc(OCCN4CCCC4)cc3)nc12 | inactive
5 | COc1ccccc1C(=O)Nc1cccc(NC(=O)c2cccc(C)c2)c1 | inactive
6 | O=C(Nc1ccccc1)N1CCN(c2nc(-c3ccccc3)ns2)CC1 | inactive
7 | C=C1C(=O)O[C@@H]2C[C@]3(C)[C@@H](CCC(C)O)[C@@H]3C[C@H]12 (stereo partly specified) | inactive
8 | COc1c(CCC(=O)O)cccc1O[C@@H]1O[C@H](CO)[C@@H](O)[C@H](O)[C@H]1O | inactive
9 | C=C1C(=O)O[C@@H]2C[C@H](C)[C@@H]3CC(=O)C(C)=C3C[C@H]12 | inactive
10 | COc1c(C(O)CC(C)C)ccc2c1C(=O)OCc1cc(C)cc(O)c1O2 (stereo unspecified) | inactive
11 | C[C@@H]1CC[C@]2(C(=O)O)CC[C@]3(C)C(=CCC4[C@@]5(C)CC[C@H](O)[C@](C)(C(=O)O)C5CC[C@]43C)C2[C@]1(C)O (stereo partly specified) | inactive
12 | C=C(C=O)[C@]1(O)C[C@@]2(C)C(=CC1=O)C=C[C@H](OC(=O)/C=C/C=C/[C@H](C)CC)[C@@H]2C | inactive
13 | C=C(C)C1=C[C@@]2(C)C(=CC1=O)CC[C@@H](O)[C@@H]2C | inactive
14 | CC1=CC2/C=C(\C)CCC3OC(C)(C)OC3CCC(=O)C23C(=O)NC(CC(C)C)C3C1C (stereo unspecified) | inactive
15 | CN[C@@H]1[C@H](O[C@H]2[C@H](O[C@@H]3[C@@H](O)[C@H](O)[C@@H](N=C(N)N)[C@H](O)[C@H]3N=C(N)N)O[C@@H](C)[C@]2(O)CO)O[C@@H](CO)[C@H](O)[C@H]1O | inactive
16 | CC(=O)OC/C(=C/C(=O)O)CC[C@@H]1C(C=O)=CC[C@@H]2C(C)(C)CCC[C@@]12C | inactive
17 | Cc1ccc(C(C)C)c(O[C@@H]2O[C@H](CO)[C@@H](O)[C@H](O)[C@H]2O)c1 | inactive
18 | COc1cc(CCC2=NN=C(NC(=O)c3ccc(N4C[C@@H](C)N[C@@H](C)C4)cc3)C2)cc(OC)c1 | inactive
19 | O=C1Cc2c([nH]c3ccc(Br)cc23)-c2ncccc2N1 | inactive
20 | C=C1CCC[C@]2(C)CC/C(=C(/CO)C(=O)OC)C[C@@H]12 | inactive
21 | S=C(c1ccc(-c2ccc(Cl)c(Cl)c2)o1)N1CCCCC1 | inactive
22 | C=CC(C)(C)C12CC3C(=O)N4C(CC5(C(C)(C)C=C)c6ccccc6NC45)C(=O)N3C1Nc1ccccc12 (stereo unspecified) | inactive
23 | Cc1nc(NC(=O)N2CCCC2C(N)=O)sc1-c1ccnc(C(C)(C)C(F)(F)F)c1 (stereo unspecified) | inactive
24 | CC(=O)O[C@@]12CO[C@@H]1C[C@H](O)[C@@]1(C)C(=O)[C@H](O)C3=C(C)[C@@H](OC(=O)[C@H](O)[C@@H](NC(=O)OC(C)(C)C)c4ccccc4)C[C@@](O)([C@@H](OC(=O)c4ccccc4)C12)C3(C)C (stereo partly specified) | inactive
25 | C/C=C/C1=CC2=C(CO1)C(=O)C(C)(OC(=O)c1c(C)cc(O)cc1OC)C(O)C2 (stereo unspecified) | inactive
26 | Cc1ccc(N2CCN(S(=O)(=O)N3CCCCC3)CC2)c(C)c1 | inactive
